Measured values reported in PubChem BioAssay AID2113 (National Center for Advancing Translational Sciences (NCATS), 2009).
Results filed as inconclusive are left out. A number with no mark means an inactive call. The source made the active and inactive calls. Calls come from the whole dose curve; as a rule, active = well fitted curve in either direction with a large enough effect; inconclusive = small, poorly fitted or top-dose-only effect; inactive = no such curve, though single readings can be large or run the other way.

target: Lysosomal alpha-glucosidase (Homo sapiens) (UniProt P10253); assay: Confirmation of Inhibitors and Activators of Human alpha-Glucosidase From Spleen Homogenate; settings: alpha-glucosidase enzyme activity; series mostly up to 60.5 µM; activity change, both directions: at the top concentration;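 for Potency: fluorescence of 4-methylumbelliferone released from a fluorogenic glucopyranoside substrate at pH 5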; for activity change, both directions: 0% is about no effect
Summary of the method: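 Compounds titrated against spleen-homogenate alpha-glucosidase, pH 5.0, 1 mM 4-MU-glucoside substrate, 37 C for 40 min. Fluorescence after pH 10 stop, normalised to no-enzyme and enzyme controls; Hill-equation AC50.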
Potency is the fitted concentration of half-maximal effect.

| Compound | activity change, both directions | Potency |
| --- | --- | --- |
| Cc1ccc(-c2nc(-c3cc4ccccc4oc3=O)sc2C)cc1 | 5.61% | – |
| Cc1ccc(S(=O)(=O)N2CCOCC2)cc1C | -0.759% | – |
| O=c1oc2ccc(Cl)cc2cc1-c1nc2c(s1)CCCC2 | 15.9% | – |
| CC(=O)c1ccc(N2CCN(S(=O)(=O)c3ccc4c(c3)n(C)c(=O)n4C)CC2)cc1 | 0.0126% | – |
| O=C1c2cc(S(=O)(=O)N3CCOCC3)ccc2-c2ccc(S(=O)(=O)N3CCOCC3)cc21 | -16.8% | – |
| O=C(CSc1ccccc1)Nc1nnc(/C=C/c2ccccc2)s1 | 14% | – |
| O=c1oc2ccc3ccccc3c2cc1-c1nc2c(s1)CCc1ccccc1-2 | 7.81% | – |
| Cn1c(-c2ccco2)nc2cc3ccccc3cc21 | 7.84% [at 31.5 µM] | – |
| Cc1ccc(-c2nc(-c3cc4cc(Cl)ccc4oc3=O)sc2C)cc1 | 5.44% | – |
| O=C(c1ccccc1)N1CCN(S(=O)(=O)c2ccccc2)CC1 | 1.54% | – |
| Cc1nc(-n2nnc(CO)c2CO)nc2c1CCC2 | 9.14% | – |
| CC1S/C(=N\N=C\c2cccc([N+](=O)[O-])c2)N(C(C)(C)C)C1=O (stereo not given) | -1.21% [at 31.5 µM] | – |
| Cc1c(OCC(F)(F)F)ccnc1CS(=O)c1nc2ccccc2[nH]1 (stereo not given) | -4.12% [at 286 µM] | – |
| CCCN1CNc2c(c(=O)[nH]c(=S)n2CCC(C)C)C1 | -14.7% | – |
| CCCN1CNc2c(c(=O)[nH]c(=S)n2Cc2ccc(OC)c(OC)c2)C1 | – | 12.6 µM (active) |
| Cc1cccn2c(=O)c3cc(C#N)c(=NC(=O)c4cccs4)n(CCCOC(C)C)c3nc12 | 4.63% [at 31.5 µM] | – |
| Cc1sc(-c2cc3c(ccc4ccccc43)oc2=O)nc1-c1ccccc1 | 3.68% | – |
| Cc1ccc(S(=O)(=O)NC(=O)NN2CCCCCC2)cc1 | 0.869% | – |

| Compound | activity change, both directions | Potency |
| --- | --- | --- |
| O=S(=O)(c1ccccc1F)N1CCOCC1 | -1.74% | – |
| O=c1[nH]c2ccccc2nc1/C=C/c1ccc2c(c1)OCO2 | 3.87% | – |
| Cc1ccc(S(=O)(=O)N(C)C)cc1NC(=O)COC(=O)Cc1ccc(Br)cc1 | 2.8% | – |
| CC1CCc2c(nc3ncnn3c2N2CCN(c3ccccc3F)CC2)C1 (stereo not given) | -3.74% [at 31.5 µM] | – |
| O=c1[nH]cc(C#Cc2ccccc2)c2ncncc12 | -10.9% | – |
| CC(=O)c1ccc(N2CCN(S(=O)(=O)c3ccc4c(c3)C(=O)OC4)CC2)cc1 | -1.65% | – |
| CCC(C)Nc1nc(-c2cccc(OC)c2O)nc2ccccc12 (stereo not given) | 2.75% | – |
| O=C(COc1ccc2ccccc2c1)N1CCN(C(=O)c2ccco2)CC1 | 1.13% [at 31.5 µM] | – |
| O=c1oc2ccc(Br)cc2cc1-c1nc2c(s1)CCc1ccccc1-2 | -7.86% | – |
| COc1ccc(CCn2c3c(c(=O)[nH]c2=O)C(NC(=O)c2cccs2)(C(F)(F)F)C(=O)N3)cc1OC (stereo not given) | 4.85% [at 31.5 µM] | – |
| O=C1CC(c2ccccc2)Cc2nc(NCc3ccco3)ncc21 (stereo not given) | -2.02% | – |
| O=C(/C=C/c1ccc(O)c(O)c1)c1ccc(O[C@@H]2O[C@H](CO)[C@@H](O)[C@H](O)[C@H]2O)c(O)c1O | -46.4% | – |
| Cc1ccc(C(=O)c2sc3c(c2N)c(=O)[nH]c(=O)n3CCc2ccccc2)cc1 | -3.39% [at 31.5 µM] | – |
| COc1cc(CN2CCC(CO)(Cc3cccc(C(F)(F)F)c3)CC2)ccc1F | -3.98% | – |
| O=S(=O)(c1ccc(Cl)cc1)N1CCN(c2nc(Nc3cc(Cl)ccc3O)nc3ccccc23)CC1 | -2.43% [at 31.5 µM] | – |
| Nc1cccc(S(=O)(=O)N2CCOCC2)c1 | 3.24% | – |
| CCN(CC)c1ccc(/C=N/NC(=O)C(O)c2ccccc2)cc1 (stereo not given) | 1.24% [at 31.5 µM] | – |
